# Data published in PubChem BioAssay AID1671192 (National Center for Advancing Translational Sciences (NCATS), 2021).
# Results filed as inconclusive are left out. Calls of active or inactive are those of the source. Calls come from the whole dose curve; as a rule, active = well fitted curve in the direction sought with a large enough effect; inconclusive = small, poorly fitted or top-dose-only effect, or another doubt; inactive = no such curve, though single readings can be large or run the other way.
# Target: Polyunsaturated fatty acid lipoxygenase ALOX15 (Homo sapiens) (UniProt P16050)
# Experiment: Counterscreen qHTS for inhibitors of human arachidonate 12S-lipoxygenase (ALOX12): ALOX15 Assay
# In short: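 Purified human ALOX15 (15hLO-1) at 40 nM in 25 mM HEPES, 0.01% Triton X-100, pH 7.5, preincubated with compound 15 min at RT. Then 50 uM arachidonic acid for 30 min; hydroperoxide detected by Fe-xylenol orange as the 573/405 nm absorbance ratio.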
# Chain of Polyunsaturated fatty acid lipoxygenase ALOX15 (Homo sapiens) (P16050 whole entry, looked up): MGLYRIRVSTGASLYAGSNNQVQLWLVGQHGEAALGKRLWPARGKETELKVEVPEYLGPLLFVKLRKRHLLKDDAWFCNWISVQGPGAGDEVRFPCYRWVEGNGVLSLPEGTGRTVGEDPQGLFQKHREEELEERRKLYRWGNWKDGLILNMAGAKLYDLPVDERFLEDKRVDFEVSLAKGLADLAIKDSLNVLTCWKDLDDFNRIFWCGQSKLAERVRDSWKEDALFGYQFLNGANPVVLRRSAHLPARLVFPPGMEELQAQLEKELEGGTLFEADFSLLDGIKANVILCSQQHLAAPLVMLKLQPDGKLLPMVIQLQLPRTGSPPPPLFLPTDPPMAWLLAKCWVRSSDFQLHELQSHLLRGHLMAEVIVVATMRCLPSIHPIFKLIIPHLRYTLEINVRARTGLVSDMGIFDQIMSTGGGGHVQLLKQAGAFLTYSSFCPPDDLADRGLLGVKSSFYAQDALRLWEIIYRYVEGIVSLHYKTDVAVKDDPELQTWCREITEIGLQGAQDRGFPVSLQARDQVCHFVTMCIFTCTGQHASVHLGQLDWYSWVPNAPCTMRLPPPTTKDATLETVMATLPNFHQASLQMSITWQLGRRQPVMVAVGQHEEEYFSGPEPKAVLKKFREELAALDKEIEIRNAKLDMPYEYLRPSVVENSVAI
row,Structure (SMILES),outcome
1,O=C(c1ccccc1)N1CCn2c(nnc2C2CCNCC2)C1,inactive
2,Cc1ccc(-c2ccccc2CN)cc1Cl,inactive
3,CCCN1CCCC12Cc1ccccc1CN(C(=O)CCCC(=O)O)C2 (configuration not stated),inactive
4,O=C1NCc2ccccc2CC12CCN(Cc1cccc(Br)c1)C2 (configuration not stated),inactive
5,Cc1cc(C)cc(-c2ccc(CN3CCCC(c4nc5ccc(F)cc5c(=O)[nH]4)C3)cc2)c1 (configuration not stated),inactive
6,Cn1cccc1CN1CCCCC12Cc1ccccc1CNC2=O (configuration not stated),inactive
7,CN(C)CCC(=O)N1Cc2ccccc2CC2(CCCCN2CC2CCOCC2)C1 (configuration not stated),inactive
8,c1cncc(CN2CCn3c(nnc3C3CCCNC3)C2)c1 (configuration not stated),inactive
9,COc1ccc(-c2nc(C3CC3)nc3c2CN(C(=O)c2ccccc2OC)CC3)cc1,inactive
10,COc1ccc(CN2CCCC23Cc2ccccc2CNC3=O)c(O)c1 (configuration not stated),inactive
11,CN1CC(=O)N(C2CCNC2)Cc2c(NC3CCCC3)ncnc21 (configuration not stated),inactive
12,Cc1cccc(N2Cc3c(NCCCOC(C)C)ncnc3N(C)CC2=O)c1,inactive
13,O=C1NCc2ccccc2CC12CCN(Cc1ccc(-c3ccccc3)cc1)CC2,inactive
14,COCCNC(=O)c1cc(C)nc2onc(C3CCNC3)c12 (configuration not stated),inactive
15,O=C(c1ccc2c(c1)OCO2)N1CCCC2(CC(c3ccccc3)=NO2)C1 (configuration not stated),inactive
16,CN1CC(=O)N(C2CCCNCC2)Cc2c(NCCc3ccccc3F)ncnc21 (configuration not stated),inactive
17,O=C(c1cc(C2CC2)nc2onc(C3CCCNC3)c12)N1CCC(F)CC1 (configuration not stated),inactive
18,CC(=O)N1CCN(c2ccc(Cl)nn2)C(=O)C1,inactive
19,CC(C)Nc1ncnc2c1CN(C1CCCNC1)C(=O)CN2C (configuration not stated),inactive
20,CSc1ccc(-c2ccccc2C=O)cc1,inactive
21,NCCCC(=O)N1CCC2(CC1)CN(C(=O)Cc1ccc(Cl)cc1)CCO2,inactive
22,COc1ccc(NC2CN(C(=O)OC(C)(C)C)C2)cc1,inactive
23,O=C(NCC(F)(F)F)c1cc(C2CC2)nc2c1c(C1CCCN1)nn2-c1ccccc1 (configuration not stated),inactive

row,Structure (SMILES),outcome
1,CN1CC(=O)N(C2CCCNC2)Cc2c(NCCO)ncnc21 (configuration not stated),inactive
2,O=C(C1CCCC1)N1CC2(CCN(Cc3ccc(Cl)cc3)C2)Cc2ccccc21 (configuration not stated),inactive
3,O=C1NC(=NC2CCCC2)C2(CCCN(Cc3ccsc3)C2)N1c1cc(F)cc(F)c1 (configuration not stated),inactive
4,Cc1cc(C(=O)NCc2ccc(F)cc2)c2c(C3CCNC3)noc2n1 (configuration not stated),inactive
5,CCc1nc2c(c(-c3ccc(OC)cc3)n1)CCN(Cc1ccc(C(F)(F)F)cc1)CC2,inactive
6,COc1ccc(C(=O)N2CCn3c(nnc3C3CCNCC3)C2)cc1,inactive
7,COc1ccc(CN2CCCC3(Cc4ccccc4CNC3=O)C2)cc1 (configuration not stated),inactive
8,O=C(c1ccc(C(F)(F)F)cc1)N1CCn2c(nnc2C2CCCNC2)C1 (configuration not stated),inactive
9,COc1ccccc1CNc1ncnc2c1CN(C1CCCNC1)C(=O)CN2C (configuration not stated),inactive
10,COc1ccc(C(=O)N2CCc3nc(C4CC4)nc(-c4ccc(Cl)cc4)c3C2)cc1,inactive
11,O=C(c1ccncc1)N1CCCC(c2nnc3n2CCNC3)C1 (configuration not stated),inactive
12,Cc1ccccc1N(C)C1CN(C(=O)OC(C)(C)C)C1,inactive
13,O=Cc1cccc(N2CCN(C(=O)c3ccncc3)CC2=O)c1,inactive
14,O=C(c1ccc(Cl)cc1)N1CC2(CCN(Cc3ccc(Cl)cc3)C2)Cc2ccccc21 (configuration not stated),inactive
15,O=Cc1ccccc1-c1cncc(C(=O)O)c1,inactive
16,COc1cccc(N2C(=O)NC(=NC3CCCCC3)C23CCCN([S+](=O)([O-])c2cccc(C(F)(F)F)c2)C3)c1 (configuration not stated),inactive
17,CC(C)NC(=O)N1CNC(=O)C12CCN(C(=O)CN)CC2,inactive
18,CC(=O)NCCC(=O)N1Cc2ccccc2CC2(CCCN2CCc2ccc(C)cc2)C1 (configuration not stated),inactive
19,O=C1NC(=NC2CCCCC2)C2(CCN(Cc3ccc(F)cc3)C2)N1c1cccnc1 (configuration not stated),inactive
20,CC(C)CN1CCC(c2nc3ccc(F)cc3c(=O)[nH]2)CC1,inactive
21,CN1CC(=O)N(C2CCNC2)Cc2c(NC3CCN(Cc4ccccc4)CC3)ncnc21 (configuration not stated),inactive
22,O=C1NCCN1C1CCN(Cc2ccc(F)cc2)CC1,inactive
23,CN1CC(=O)N(C2CNC2)Cc2c(NCC3CC3)ncnc21,inactive

row,Structure (SMILES),outcome
1,O=C1NCc2ccccc2CC12CCCN2Cc1cccc(O)c1 (configuration not stated),inactive
2,CN1CC(=O)N(C2CCNCC2)Cc2c1ncnc2N1CCCC1CO (configuration not stated),inactive
3,O=C1NCc2ccccc2CC12CCN(Cc1ccc(Br)s1)CC2,inactive
4,O=C1NC2(Cc3ccccc31)CN(C(=O)c1ccccc1)C2,inactive
5,NCC(=O)N1Cc2ccccc2CC2(CCCCN2CC2CCOCC2)C1 (configuration not stated),inactive
6,O=C1NCc2ccccc2CC12CCN(Cc1cc(O)cc(O)c1)CC2,inactive
7,c1ccc2c(c1)CCN2C1CN(Cc2cccc3ccccc23)C1,inactive
8,CC1C=CC(C)N1c1ncnc2c1CN(C1CCNCC1)C(=O)CN2C (configuration not stated),inactive
9,CSc1ccc(-c2ccc(C=O)cc2)cc1,inactive
10,Cc1ccc2nc(C3CCN(Cc4cccs4)CC3)[nH]c(=O)c2c1,inactive
11,CNC(=O)c1cn2c(n1)CN(C(=O)OC)CC2,inactive
12,COc1ccc(N2CC3CCC(C2)N3C(=O)NC(C)C)cc1,inactive
13,CN(C)c1ccc(CN2CCn3c(nn(-c4ccc(Cl)cc4)c3=O)C2)cc1,inactive
14,CNCc1ccc(N2CCCC2)cc1,inactive
15,O=c1n(-c2ccc(C(F)(F)F)cc2)nc2n1CCN(Cc1ccc(C(F)(F)F)cc1)C2,inactive
16,O=C(O)c1ccc(-c2cnccn2)cc1,inactive
17,NCc1ccc(-c2ccccn2)cc1,inactive
18,CN1CC(=O)N(C2CCNCC2)Cc2c1ncnc2N1CCc2ccccc2C1,inactive
19,COc1ccccc1CNc1ncnc2c1CN(C1CCCNCC1)C(=O)CN2C (configuration not stated),inactive
20,Cc1cc(C(=O)NC2CCCC2)c2c(C3CCNCC3)noc2n1,inactive
21,COc1ccc(N2CC3CCC(C2)N3Cc2ccc(-c3cccnc3)cc2)cc1,inactive
22,Cc1noc(C)c1C(=O)N1Cc2ccccc2CC2(CCN(C)C2)C1 (configuration not stated),inactive
23,O=C1NCc2ccccc2CC12CCN(Cc1c(Cl)cncc1Cl)C2 (configuration not stated),inactive

row,Structure (SMILES),outcome
1,O=C(c1ccccc1)N1Cc2ccccc2CC2(CCN(CC3CCNC3)C2)C1 (configuration not stated),inactive
2,O=C(c1ccc(C(F)(F)F)cc1)N1CCCC2(CC(c3ccccc3)=NO2)C1 (configuration not stated),inactive
3,COc1ccc(-n2nc3n(c2=O)CCN(C(=O)c2ccccn2)C3)cc1,inactive
4,CNCc1cccc(Oc2ccccc2)c1,inactive
5,Cc1noc(C)c1C(=O)N1Cc2ccccc2CC2(CCN(CC3CCNCC3)C2)C1 (configuration not stated),inactive
6,CCN1CCCC2(Cc3ccccc3CN(C(=O)c3ccccc3)C2)C1 (configuration not stated),inactive
7,O=C1NCc2ccccc2CC12CCN(Cc1c[nH]c3ccccc13)CC2,inactive
8,O=Cc1cccc(-c2cncc(C(=O)O)c2)c1,inactive
9,O=Cc1ccccc1-c1ccc(OC(F)(F)F)cc1,inactive
10,Cn1nc(C2CCNC2)c2c(C(=O)NCc3ccc(F)cc3)cc(C3CC3)nc21 (configuration not stated),inactive
11,COc1cccc(CNc2ncnc3c2CN(C2CCCNCC2)C(=O)CN3C)c1 (configuration not stated),inactive
12,CCCCCNc1ncnc2c1CN(C1CCNCC1)C(=O)CN2C,inactive
13,CN1CC(=O)N(C2CCCNCC2)Cc2c1ncnc2N1CCCC(O)C1 (configuration not stated),inactive
14,COc1ccc(-c2nc(C3CC3)nc3c2CN(C(=O)c2ccccc2F)CC3)cc1,inactive
15,O=C(Nc1ccccc1)N1CCC(c2nnc3n2CCNC3)CC1,inactive
16,CN(C)CC(=O)N1Cc2ccccc2CC2(CCCN(CC3CCNC3)C2)C1 (configuration not stated),inactive
17,CN1CC(=O)N(C2CCNC2)Cc2c(NCCc3cccc(F)c3)ncnc21 (configuration not stated),inactive
18,COc1ccc(CN2CCC3(Cc4ccccc4CNC3=O)C2)c(O)c1 (configuration not stated),inactive
19,CN1CC(=O)N(C2CCCNCC2)Cc2c1ncnc2N1CCN(Cc2ccccc2)CC1 (configuration not stated),inactive
20,O=c1n(-c2cccc(Cl)c2)nc2n1CCN([S+](=O)([O-])c1ccccc1)C2,inactive
21,CC(=O)N1CCC(c2nnc3n2CCNC3)CC1,inactive
22,N#Cc1ccccc1CN1CCCC12Cc1ccccc1CNC2=O (configuration not stated),inactive
23,Cn1nc(C2CCNC2)c2c(C(=O)NCc3ccncc3)cc(C3CC3)nc21 (configuration not stated),inactive

row,Structure (SMILES),outcome
1,CC1CCCN(c2ncnc3c2CN(C2CCNCC2)C(=O)CN3C)C1 (configuration not stated),inactive
2,N#Cc1cccnc1-c1ccc(C(=O)O)cc1,inactive
3,O=C1NCc2ccccc2CC12CCN(Cc1ccc(Cl)o1)C2 (configuration not stated),inactive
4,COCCNC(=O)c1cc(-c2ccc(OC)cc2)nc2onc(C3CCNC3)c12 (configuration not stated),inactive
5,O=C(c1ccccc1F)N1CCc2nc(C3CC3)nc(-c3ccc(Cl)cc3)c2C1,inactive
6,Fc1ccc(OC2CN(Cc3ccc(C(F)(F)F)cc3)C2)cc1F,inactive
7,COc1ccc(-c2nc(C3CC3)nc3c2CN([S+](=O)([O-])c2ccccc2)CC3)cc1,inactive
8,O=c1[nH]c(C2CCCN(Cc3cccc(-c4cccs4)c3)C2)nc2ccc(F)cc12 (configuration not stated),inactive
9,CCNc1ncnc2c1CN(C1CCNC1)C(=O)CN2C (configuration not stated),inactive
10,O=C(O)CCCC(=O)N1Cc2ccccc2CC2(CCCN(Cc3ccncc3)C2)C1 (configuration not stated),inactive
11,COC(=O)CNC(=O)C1CCc2nnc(CNC(=O)c3cccnc3)n21 (configuration not stated),inactive
12,CNC(c1ccccc1)c1ccccc1,inactive
13,CN1CC(=O)N(C2CCCNCC2)Cc2c1ncnc2N1CCN(c2ccccn2)CC1 (configuration not stated),inactive
14,Fc1ccc(CN2CC(Oc3ccc4c(c3)OCO4)C2)cc1,inactive
15,CN1CC(=O)N(C2CCNCC2)Cc2c1ncnc2N1CCCCC1,inactive
16,CCN1CCCCC12Cc1ccccc1CN(S(=O)(=O)c1ccccc1)C2 (configuration not stated),inactive
17,CN(C)c1ccc(CN2CCn3c(nnc3C3CCNCC3)C2)cc1,inactive
18,COc1ccc(CN2CC3(C2)C(=O)Nc2ccccc23)cc1,inactive
19,NCC(=O)N1Cc2ccccc2CC2(CCN(CC3CCNC3)C2)C1 (configuration not stated),inactive
20,CC(=O)NC1CC2(CCN(C(=O)Cc3cnc[nH]3)CC2)c2ccccc21 (configuration not stated),inactive
